# Assay results taken from PubChem BioAssay (NCATS).
# Values without a mark were called inactive. The rule behind the calls is not given here.
# Test system: HIV-1 nucleocapsid protein NCp7 (binding to TG oligonucleotide)
# Assay: HIV Nucleocapsid (AID 346);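 note: potency is for inhibitors that block NC binding and lower polarization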
# Settings: HIV-1 NC / fluorescein-TGTGTGTG probe, fluorescence polarization
# How it was run: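 Reagents dispensed (10 nM TG4xF, 100 nM HIV-1 NC), plates spun, compounds pin-transferred, then incubated 1 hr at room temperature before FP imaging. Buffer: Hepes pH 7.5, 250mM NaCl, 1uM ZnCl2, 100 uM TCEP, 5 mM 2-mercaptoethanol.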
# Potency is the fitted concentration of half-maximal effect.
row,Structure (SMILES),Potency [µM]
1,Cn1cccc1C(=O)N1CCC2(CC1)CCN(c1ccc(-c3ccccc3)cc1)CC2,> 20
2,O=c1c(-c2ccc(F)cc2)nc2cnc(Oc3cccc(Cl)c3)nc2n1C1CC1,> 20
3,COCCNc1ncnc2ccc(-c3cccnc3)cc12,> 20
4,COc1cccc(Cn2c(=O)c(-c3cc(F)cc(F)c3)nc3cnc(N4CCOCC4)nc32)c1,> 20
5,c1csc(CNc2nc(-c3ccoc3)nc3ccccc23)c1,> 20
6,CN(C)c1ncc2nc(-c3ccccc3)c(=O)n(CCc3ccccc3)c2n1,> 20
7,COc1ccc(CNc2ncncc2-c2cccc(NS(C)(=O)=O)c2)c(OC)c1,> 20
8,Cc1ccccc1-c1nc(N2CCN(C)CC2)c2ccccc2n1,> 20
9,COc1ccc(-n2c(=O)c(-c3cccs3)nc3cnc(N4CCN(C)CC4)nc32)cc1,> 20
10,CN(C)C(=O)c1ccc(-c2cc(-n3ccnc3)ncn2)cc1,> 20
11,c1cncc(CNc2ncncc2-c2ccc3c(c2)OCO3)c1,> 20
12,O=C(Nc1ccccc1)N1CCC2(CC1)CCN(C(=O)c1cnccn1)CC2,> 20
13,O=C(Nc1ccccc1)N1CCC2(CC1)CCN(C(=O)c1cccc(F)c1)CC2,> 20
14,COc1ccc(NC(=O)N2CC[C@@]3(CCCN(C(=O)c4cccn4C)C3)C2)cc1,> 20
15,CN(C)c1ncc2nc(-c3cc(F)cc(F)c3)c(=O)n(-c3ccccc3)c2n1,> 4
16,COCC(=O)N1CCC[C@@]2(CCN(Cc3nccs3)C2)C1,> 20
17,COCC(=O)N1CCC2(CC1)CN(c1ccncc1)C2,> 20
18,COc1ncc2ncc(=O)n(C3CC3)c2n1,> 20
19,Cc1ccccc1-c1nccc(-n2ccnc2)n1,> 20
20,O=C(c1csnn1)N1CCC2(CCCN(c3cccc(-c4ccccc4)c3)C2)CC1,> 20

row,Structure (SMILES),Potency [µM]
1,CC(C)NC(=O)N1CCC2(CC1)CCN(C(=O)c1ccncc1)CC2,> 20
2,COc1cccc(Cn2c(=O)cnc3cnc(OC)nc32)c1,> 20
3,COc1cccc(Cn2c(=O)c(CCc3ccccc3)nc3cnc(N4CCN(C)CC4)nc32)c1,> 4
4,CN(Cc1ccco1)c1ccnc(-c2ccoc2)n1,> 20
5,Cc1ccccc1-c1ccc2ncnc(N3CCOCC3)c2c1,> 20
6,N#Cc1ccc(CN2CCC3(CC2)CCN(C(=O)c2csnn2)CC3)cc1,> 20
7,COCCn1c(=O)c(-c2cccs2)nc2cncnc21,> 20
8,O=C(c1cccc(F)c1)N1CCC2(CC1)CN(c1ccccn1)C2,> 20
9,COc1ccc(-n2c(=O)c(C)nc3cnc(Oc4cccc(Cl)c4)nc32)cc1,> 20
10,COc1ccccc1CNc1ncnc2ccc(-c3ccc4c(c3)OCO4)cc12,> 20
11,Cc1cccc(CNc2ncncc2-c2ccc(C(=O)N(C)C)cc2)c1,> 20
12,COCCn1c(=O)c(-c2cc(F)cc(F)c2)nc2cnc(OCc3ccccc3)nc21,> 20
13,COc1ccc(C(=O)N2CCC3(CCCN(Cc4ccncc4)C3)CC2)cc1,> 20
14,Cc1noc(C)c1C(=O)N1CCC2(CCN(Cc3ccncc3)CC2)CC1,> 20
15,CN1CCN(c2ncc3nc(-c4cccs4)c(=O)n(Cc4ccc(F)cc4)c3n2)CC1,> 4
16,COc1ccc(C(=O)N2CCC3(CCCN(Cc4cc(C(F)(F)F)cc(C(F)(F)F)c4)C3)CC2)cc1,> 4
17,N#Cc1ccc(CN2CC[C@@]3(CCCN(C(=O)c4cccc(F)c4)C3)C2)cc1,> 20
18,CN(C)C(=O)c1ccc(-c2ccc3ncnc(NCc4cccs4)c3c2)cc1,> 20
19,Cc1nc2cnc(Oc3ccccc3)nc2n(-c2ccccc2)c1=O,> 20
20,O=c1c(-c2ccc(F)cc2)nc2cnc(Oc3ccccc3)nc2n1C[C@H]1CCCO1,> 20
